Experimental data: the supplement of paper PMC8728848
This excerpt belongs to a sample that is enriched for the strongest signals.

Columns and labels:
Test in all cases: glycan array binding signal (z-score within array); higher = stronger binding
Conditions in all cases: glycan notation: IUPAC condensed, linker removed; mutation: D21K
[1] = biological target: GalNAc(a1-3)GalNAc(b1-3)Gal(a1-4)Gal(b1-4)GlcNAc
Procedure, shortened: (§1)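 Glycan array data came from 3228 arrays in the Consortium for Functional Glycomics database, and only arrays with an available protein sequence were kept. Glycan names were put into IUPAC-condensed notation, and columns mapping to the same glycan were averaged. The binding signal is a within-array Z-score, averaged across arrays of one protein sequence run at different concentrations or buffers and across linkers. A negative Z-score can be read as non-binding.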

[2] = biological target: GalNAc(b1-3)Gal(a1-4)Gal(b1-4)GlcNAc(b1-3)Gal(b1-4)Glc
Procedure, shortened: as §1

GalNAc(b1-3)GlcNAc = biological target: GalNAc(b1-3)GlcNAc
Procedure, shortened: as §1

GalNAc3S(b1-4)GlcNAc = biological target: GalNAc3S(b1-4)GlcNAc
Procedure, shortened: as §1

GalNAc4S6S(b1-4)GlcNAc = biological target: GalNAc4S6S(b1-4)GlcNAc
Procedure, shortened: as §1

Glc(a1-6)Glc(a1-6)Glc = biological target: Glc(a1-6)Glc(a1-6)Glc
Procedure, shortened: as §1

GlcA(b1-3)GlcNAc = biological target: GlcA(b1-3)GlcNAc
Procedure, shortened: as §1

[3] = biological target: GlcNAc(b1-2)[GlcNAc(b1-6)]Man(a1-6)[GlcNAc(b1-2)Man(a1-3)]Man(b1-4)GlcNAc(b1-4)GlcNAc
Procedure, shortened: as §1

GlcNAc(b1-3)Gal = biological target: GlcNAc(b1-3)Gal
Procedure, shortened: as §1

GlcNAc(b1-3)Gal(b1-4)Glc = biological target: GlcNAc(b1-3)Gal(b1-4)Glc
Procedure, shortened: as §1

[4] = biological target: GlcNAc(b1-3)Gal(b1-4)GlcNAc
Procedure, shortened: as §1

[5] = biological target: GlcNAc(b1-3)Gal(b1-4)GlcNAc(b1-3)Gal(b1-4)GlcNAc(b1-2)Man(a1-3)[GlcNAc(b1-3)Gal(b1-4)GlcNAc(b1-3)Gal(b1-4)GlcNAc(b1-2)Man(a1-6)]Man(b1-4)GlcNAc(b1-4)[Fuc(a1-6)]GlcNAc
Procedure, shortened: as §1

[6] = biological target: GlcNAc(b1-3)Gal(b1-4)GlcNAc(b1-3)Gal(b1-4)GlcNAc(b1-3)Gal(b1-4)GlcNAc(b1-2)[GlcNAc(b1-3)Gal(b1-4)GlcNAc(b1-3)Gal(b1-4)GlcNAc(b1-3)Gal(b1-4)GlcNAc(b1-6)]Man(a1-6)[GlcNAc(b1-3)Gal(b1-4)GlcNAc(b1-3)Gal(b1-4)GlcNAc(b1-3)Gal(b1-4)GlcNAc(b1-2)Man(a1-3)]Man(b1-4)GlcNAc(b1-4)[Fuc(a1-6)]GlcNAc
Procedure, shortened: as §1

[7] = biological target: GlcNAc(b1-3)Gal(b1-4)GlcNAc(b1-3)Gal(b1-4)GlcNAc(b1-3)Gal(b1-4)GlcNAc(b1-3)Gal(b1-4)GlcNAc(b1-2)[GlcNAc(b1-3)Gal(b1-4)GlcNAc(b1-3)Gal(b1-4)GlcNAc(b1-3)Gal(b1-4)GlcNAc(b1-3)Gal(b1-4)GlcNAc(b1-6)]Man(a1-6)[GlcNAc(b1-3)Gal(b1-4)GlcNAc(b1-3)Gal(b1-4)GlcNAc(b1-3)Gal(b1-4)GlcNAc(b1-3)Gal(b1-4)GlcNAc(b1-2)Man(a1-3)]Man(b1-4)GlcNAc(b1-4)[Fuc(a1-6)]GlcNAc
Procedure, shortened: as §1

[8] = biological target: GlcNAc(b1-3)Gal(b1-4)GlcNAc(b1-6)[GlcNAc(b1-3)Gal(b1-3)]GalNAc
Procedure, shortened: as §1

[9] = biological target: GlcNAc(b1-3)[GlcNAc(b1-4)][GlcNAc(b1-6)]GlcNAc
Procedure, shortened: as §1

[10] = biological target: GlcNAc(b1-3)[GlcNAc(b1-6)]Gal(b1-4)GlcNAc
Procedure, shortened: as §1

[11] = biological target: Neu5Ac(a2-3)Gal(b1-3)GlcNAc6S
Procedure, shortened: as §1

[12] = biological target: Neu5Ac(a2-3)Gal(b1-4)GlcNAc(b1-3)Gal(b1-4)GlcNAc(b1-3)GalNAc
Procedure, shortened: as §1

[13] = biological target: Neu5Ac(a2-3)Gal(b1-4)GlcNAc(b1-3)GalNAc
Procedure, shortened: as §1

[14] = biological target: Neu5Ac(a2-6)Gal(b1-4)GlcNAc(b1-2)Man
Procedure, shortened: as §1

[15] = biological target: Neu5Ac(a2-6)Gal(b1-4)GlcNAc(b1-2)Man(a1-3)[Neu5Ac(a2-3)Gal(b1-4)GlcNAc(b1-2)Man(a1-6)]Man(b1-4)GlcNAc(b1-4)GlcNAc
Procedure, shortened: as §1

[16] = biological target: Neu5Ac(a2-6)Gal(b1-4)GlcNAc(b1-2)Man(a1-3)[Neu5Ac(a2-6)Gal(b1-4)GlcNAc(b1-2)Man(a1-6)]Man(b1-4)GlcNAc(b1-4)GlcNAc
Procedure, shortened: as §1

[17] = biological target: Neu5Ac(a2-6)Gal(b1-4)GlcNAc(b1-2)[Neu5Ac(a2-6)Gal(b1-4)GlcNAc(b1-6)]Man(a1-6)[Neu5Ac(a2-6)Gal(b1-4)GlcNAc(b1-2)Man(a1-3)][GlcNAc(b1-4)]Man(b1-4)GlcNAc(b1-4)GlcNAc
Procedure, shortened: as §1

[18] = biological target: Neu5Ac(a2-6)Gal(b1-4)GlcNAc(b1-3)Gal(b1-4)GlcNAc(b1-3)Gal(b1-4)GlcNAc
Procedure, shortened: as §1

[19] = biological target: Neu5Ac(a2-6)Gal(b1-4)GlcNAc(b1-3)Gal(b1-4)GlcNAc(b1-3)GalNAc
Procedure, shortened: as §1

[20] = biological target: Neu5Ac(a2-6)Gal(b1-4)GlcNAc(b1-3)GalNAc
Procedure, shortened: as §1

[21] = biological target: Neu5Ac(a2-8)Neu5Ac(a2-3)Gal(b1-3)GalNAc(b1-4)[Neu5Ac(a2-8)Neu5Ac(a2-3)]Gal(b1-4)Glc
Procedure, shortened: as §1

## KILRGVCKKIMRTFLRRISKKILTGKK [C7A (Sus scrofa)]
[1]
  glycan array binding signal (z-score): 0.64
[2]
  glycan array binding signal (z-score): 1.58
GalNAc(b1-3)GlcNAc
  glycan array binding signal (z-score): -0.947
GalNAc3S(b1-4)GlcNAc
  glycan array binding signal (z-score): 0.857
GalNAc4S6S(b1-4)GlcNAc
  glycan array binding signal (z-score): 2.43
Glc(a1-6)Glc(a1-6)Glc
  glycan array binding signal (z-score): -0.06
GlcA(b1-3)GlcNAc
  glycan array binding signal (z-score): 0.609
[3]
  glycan array binding signal (z-score): -0.74
GlcNAc(b1-3)Gal
  glycan array binding signal (z-score): -1.53
GlcNAc(b1-3)Gal(b1-4)Glc
  glycan array binding signal (z-score): -0.83
[4]
  glycan array binding signal (z-score): -0.565
[5]
  glycan array binding signal (z-score): 2.43
[6]
  glycan array binding signal (z-score): 2.39
[7]
  glycan array binding signal (z-score): 2.49
[8]
  glycan array binding signal (z-score): -0.629
[9]
  glycan array binding signal (z-score): -0.24
[10]
  glycan array binding signal (z-score): 0.238
[11]
  glycan array binding signal (z-score): 1.71
[12]
  glycan array binding signal (z-score): 2.25
[13]
  glycan array binding signal (z-score): 0.438
[14]
  glycan array binding signal (z-score): -0.792
[15]
  glycan array binding signal (z-score): 0.295
[16]
  glycan array binding signal (z-score): 0.295
[17]
  glycan array binding signal (z-score): 0.348
[18]
  glycan array binding signal (z-score): 0.41
[19]
  glycan array binding signal (z-score): 0.528
[20]
  glycan array binding signal (z-score): 1.32
[21]
  glycan array binding signal (z-score): -0.48
